# Assay results reported in PubChem BioAssay AID463173 (ICCB-Longwood Screening Facility, Harvard Medical School, 2010).
# Screen size: about 52,000 compounds; about 4,300 (8.3%) were called active. The sample holds actives, similar compounds and a random draw of the others, so the mix is not that of the screen. No stated cut-off is given here; in the data, active means survival mostly below about 52% (no sharp cut-off); inactive means mostly above about 56%.
# System: DeltatarO mutant
# Experiment: S. aureus survival, RN4220 and DeltatarO strains – OD600, teichoic acid synthesis inhibitors, primary screen (AID 463173)
# Details: S. aureus RN4220 wild type/DeltatarO growth, OD600, 18 h, hits give low values, screened at 18.75 µg/mL (by protocol)
row,SMILES,survival
1,CCn1c(CNC(=O)c2ccccc2)n[nH]c1=S,86% (inactive)
2,O=C(Nc1ccc(C(F)(F)F)cc1)C(Cc1ccccc1)n1cccc1 (configuration not stated),-4% (active)
3,Cc1ccc(S(=O)(=O)C(CNS(=O)(=O)c2cc(F)ccc2F)c2cccs2)cc1 (configuration not stated),64% (inactive)
4,COc1cc(OC)c(C2C=C(c3ccc(C)cc3)Nc3c(C(=O)Nc4ccccc4)cnn32)cc1OC (configuration not stated),48% (inactive)
5,Cc1nn(C(C)C(=O)NCc2ccco2)c(=O)c2nn(-c3ccccc3)c(C)c12 (configuration not stated),37% (active)
6,Cc1ccc(-c2nc(CCNC(=O)C(=O)Nc3c(C)cccc3C)cs2)cc1,8% (active)
7,COc1cc2c(cc1NC(=O)COc1ccc(Cl)cc1Br)oc1ccccc12,51% (inactive)
8,COc1ccc(Nc2cc(C)c3cc(NC(=O)COc4cccc(C)c4)ccc3n2)cc1,102% (inactive)
9,COc1ccc(CCNC(=O)CCn2c(=O)c3cccn3c3ccc(F)cc32)cc1OC,45% (active)
10,O=C(COc1ccccc1)Nc1nnc(S(=O)(=O)N2CCCCCC2)s1,79% (inactive)
11,CCCN(CCC)CCCNC(=O)Cn1ncc2c3ccccc3n(Cc3ccccc3F)c2c1=O,129% (inactive)
12,CN1CCN(C(c2cccc(Br)c2)c2sc3nc(-c4ccco4)nn3c2O)CC1 (configuration not stated),70% (inactive)
13,Cc1oc(-c2ccccc2F)nc1CS(=O)(=O)CC(=O)N1CCN(c2cccc(C(F)(F)F)c2)CC1,78% (inactive)
14,Cc1ccc(CNC(=O)c2c(C)oc3ncnc(N4CCOCC4)c23)cc1,17% (active)
15,CCc1ccccc1NC(=O)Cn1nnc2sc3c(c2c1=O)CCC(C(C)(C)C)C3 (configuration not stated),47% (active)
16,CN(C)S(=O)(=O)n1cc(/C=C(\NC(=O)c2ccccc2)C(=O)NCCCn2ccnc2)c2ccccc21,104% (inactive)

row,SMILES,survival
1,CCN(CC)c1ncccc1C(=O)NCc1cccs1,81% (inactive)
2,CCOC(=O)c1ccc(-n2c(-c3ccc(C)cc3)c(C)n3c4c(=O)n(C)c(=O)n(C)c4nc23)cc1,75% (inactive)
3,CCC(=O)Nc1cccc(OCc2cc(=O)n3cc(C)ccc3n2)c1,55% (inactive)
4,CC(C)Oc1ccc(NC(=O)C2COc3ccccc3O2)cc1 (configuration not stated),103% (inactive)
5,Cc1ccc(C)c2nc(SCC(=O)OC(C)C)c(C#N)cc12,92% (inactive)
6,O=S1(=O)N=C(Nc2cccc(C(F)(F)F)c2)c2ccccc21,53% (inactive)
7,CCSc1nnc2c(n1)OC(c1ccc(C)s1)Nc1ccccc1-2 (configuration not stated),71% (inactive)
8,CC(=O)OCc1cnc(C)c2oc(=O)c(C(=O)Nc3ccc(C)cc3Cl)cc12,128% (inactive)
9,COc1ccc(NC(=O)c2ccccc2NC(=O)c2ccco2)cc1,74% (inactive)
10,COC(=O)c1ccc(NC(=O)CN(Cc2ccccc2)S(=O)(=O)c2ccc(Cl)cc2)cc1,40% (active)
11,CC(=O)c1cccc(S(=O)(=O)NCCc2csc3nc(-c4ccc(F)cc4)nn23)c1,88% (inactive)
12,CC(NC1=NCCN1)C(=O)O (configuration not stated),97% (inactive)
13,CCOc1cc(C(=O)NCC(c2ccc(N(C)C)cc2)N2CCOCC2)cc(OCC)c1OCC (configuration not stated),101% (inactive)
14,Cc1ccccc1CCNC(=O)c1cc2cc(S(=O)(=O)N3CCCCC3)ccc2n1C,20% (active)
15,CCOc1ccc(NS(=O)(=O)c2ccc(C(=O)N(C)C)s2)cc1,76% (inactive)
16,CC1Oc2ccccc2N(CC(=O)NCC2CCCO2)C1=O (configuration not stated),83% (inactive)
